D1 allo mod: allosterically modulates the human D1 dopamine receptor | P21728 | HEK293 D1, CRE-luciferase, dopamine EC30 potentiation; actives deviate in either direction | B-score at 10 µM | hit rate 5.9% among 58,000;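 active means luminescence count or its row- and column-corrected plate score outside the 99.7% band of the plate's sample wells, on either side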
HePTP inh: human HePTP phosphatase inhibition; P35236; recombinant HePTP phosphatase activity, OD absorbance; inhibition, % at 20 µM; hit rate 0.64% among 110,000; in the data active means inhibition above about 50%;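 further: plate controls were vehicle for no effect and reference inhibitor for full effect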
PLAP act: activators of human placental alkaline phosphatase | P05187 | purified PLAP enzyme, luminescent substrate read-out; stronger effect = higher value | activation fold at 20 µM | hit rate 1.2% among 96,000; in the data active means activation fold above about 2
hDAT+cocaine: human DAT dopamine uptake with cocaine, either direction | Q01959 | LLC-PK1 hDAT cells, [14C]-dopamine uptake with cocaine IC80; actives deviate in either direction | B-score at 10 µM | hit rate 1.3% among 110,000;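 active means Z score or B-score, a plate-position-corrected score, falls beyond the plate's 99.7% confidence bounds, in either direction; inactive means both scores lie inside the 99.7% bounds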;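 further: scored against the spread of the other compound wells on the same plate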
Calb biofilm kill: kills Candida albicans biofilms; C. albicans biofilm + clotrimazole, Alamar Blue; hit rate 0.14% among 85,000; inhibition, % at 6 µM; AID 834;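 active means inhibition above 20%; inactive means inhibition below 20%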;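 further: preformed 24 hr biofilms exposed to compound for 48 hr; 0% = biofilm without compound and 100% = blank killed by clotrimazole plus chlorhexidine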
TNAP act mid DEA: human TNAP activation, intermediate phosphate acceptor; 64,000 tested, under 10 active; AID 813; purified TNAP, CDP-star luminescence, 100 mM DEA, 30 min; stronger effect = higher value; scale: 0 levamisole-inhibited, 1 vehicle-only enzyme; activation factor at 20 µM; P05186;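 active means activation factor of at least 2 at 20 µM, relative to controls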
Target sequence (P05186 whole entry, looked up): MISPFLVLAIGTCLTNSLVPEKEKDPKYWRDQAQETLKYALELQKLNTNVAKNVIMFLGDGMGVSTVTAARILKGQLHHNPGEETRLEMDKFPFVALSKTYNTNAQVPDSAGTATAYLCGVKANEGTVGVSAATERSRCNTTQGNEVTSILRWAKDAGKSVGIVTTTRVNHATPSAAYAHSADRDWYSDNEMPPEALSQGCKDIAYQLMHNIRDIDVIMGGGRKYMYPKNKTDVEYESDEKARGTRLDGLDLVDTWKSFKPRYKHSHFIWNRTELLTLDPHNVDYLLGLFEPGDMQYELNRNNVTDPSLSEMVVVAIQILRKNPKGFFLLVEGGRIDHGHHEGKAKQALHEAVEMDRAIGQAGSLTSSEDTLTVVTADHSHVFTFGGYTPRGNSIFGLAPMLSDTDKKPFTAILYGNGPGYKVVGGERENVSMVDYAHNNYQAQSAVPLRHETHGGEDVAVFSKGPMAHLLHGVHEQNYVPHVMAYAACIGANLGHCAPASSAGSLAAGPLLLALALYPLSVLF
Numbers without * were called inactive; x = not tested or not shown; ! = not confirmed by another sample. This excerpt belongs to a sample that is enriched for hits.

SMILES	D1 allo mod	HePTP inh	PLAP act	hDAT+cocaine	Calb biofilm kill	TNAP act mid DEA
COc1ccc(OCc2cccc(C(=O)O)c2)cc1	-11*	14	1	0.72	x	0.9
CCOc1ccc(OCc2ccc(C(=O)N3CCCC3)o2)cc1	0.37	5	1.5	0.75	0	0.9
COc1ccc(N2CCN(C(=S)Nc3cc(C)ccc3C)CC2)cc1	x	x	1	-4.7*	x	x
C/C(=N\NC(=O)C(O)(c1ccccc1)c1ccccc1)c1ccc(Cl)s1	x	-32	x	x	x	x
O=c1oc2ccccc2c(O)c1C=NCc1ccccn1	-1	0	2.1*	-1.2	1	0.8
Cn1c(=O)[nH]c(=O)c2c1nc(N1CCN(c3ccccc3)CC1)n2CCSc1ncccn1	-4.2*	2	1	0.91	x	1
CCC(=O)n1nc(-c2ccc(OC)cc2)nc1N	0.95	8	0.9	-9.5*	8	0.7
Cc1c(C(=O)N(C)C)sc2nc(-c3ccccn3)[nH]c(=O)c12	x	x	2.9*	-0.0052	5	x
O=C1NC(=S)N(c2cccc(Br)c2)C(=O)/C1=C/c1ccc(-c2ccc(C(=O)O)cc2)o1	x	69*	x	x	x	x
O=C(CSc1nnc(CN2CCCCCC2=O)n1-c1ccccn1)NCC(F)(F)F	-3.3*	8	1.2	-0.041	6	1
COC(=O)c1c(N)sc(C)c1-c1ccc(OC)cc1	x	-1	x	x	x	x
COC(=O)NC(NC(=O)OC)c1ccc(F)cc1	x	-9	x	x	x	x
CCNC(=O)CN(c1ccccc1OCC)S(=O)(=O)c1ccccc1	x	8	x	x	x	x
CCCOC(=O)c1c(-c2ccccc2Cl)csc1N	x	-7	x	x	x	x
Cc1nc2ccccc2n1CC(=O)NCc1ccccc1	0.063	3	0.9	0.074	0	1
Cc1ccccc1/C(N)=N/OC(=O)c1ccc(C)c([N+](=O)[O-])c1	x	-19	x	x	x	x
O=C(CCn1cnc2ccccc2c1=O)Nc1ccc(Cl)c(Cl)c1	x	x	0.8	-1.2	41*	x
COc1cc(/C=c2\sc3nc4cc(C)c(C)cc4n3c2=O)ccc1OCc1ccc(C)cc1	x	-6	x	x	x	x
COc1ccc(O)c(-c2cc(-c3ccc(F)cc3)n[nH]2)c1	x	2	x	x	x	x
COc1ccc(-c2cc(-c3ccc(C)cc3)nc(N3CCCC3)n2)cc1	x	4	x	x	x	x
COc1ccc(OC)c(NC(=O)CC2C(=O)NCCN2C(=O)Nc2cccc(Cl)c2)c1 (stereo not drawn)	x	x	2*	0.84	7	x
CCCc1nc(NCc2ccccn2)c2nnn(Cc3ccccc3F)c2n1	x	x	1	x	4	x
O=C(CNc1n[nH]c(=O)[nH]c1=O)N/N=C/c1c(Cl)cccc1Cl	x	-9	x	x	x	x
COc1ccc(-c2nc3ccccc3c(C(=O)Nc3ccc(C)cc3)c2C)cc1	x	104*	x	x	x	x
COc1cccc(N2CCN(CC(=O)Nc3nnc(-c4ccccc4)s3)CC2)c1	0.79	5	2*	-0.39	4	1
SMILES	D1 allo mod	HePTP inh	PLAP act	hDAT+cocaine	Calb biofilm kill	TNAP act mid DEA
Cc1ccc(N(C(=O)Cn2nnc3ccccc32)C(C(=O)NCc2ccco2)c2ccc(C)o2)cc1 (stereo not drawn)	0.73	4	1.5	-0.2	-2	1
Cc1ccc(S(=O)(=O)Nc2cc(S(=O)(=O)c3ccccc3)c(O)c3ccccc23)cc1	x	5	x	x	x	x
O=C(NCCCN1CCCC1=O)c1ccc(OCc2ccccc2)cc1	x	x	2.1*	2.1	x	x
COC(=O)c1c(-c2ccc(C)c(C)c2)csc1N	x	104*	x	x	x	x
COc1ccc(C2/C(=C(/O)c3ccccc3)C(=O)C(=O)N2c2cccc([N+](=O)[O-])c2)c(OC)c1 (stereo not drawn)	x	-7	x	x	x	x
Cn1c(SCC(=O)N2CCOCC2)nc2sc3c(c2c1=O)CCCC3	0.012	4	1.3	0.95	-3	1
COc1cc(C(Nc2ccccn2)c2ccc3ccc(C)nc3c2O)cc(OC)c1O (stereo not drawn)	-0.86	8	2*	1.5	4	1.1
C1=C(c2ccc(C3CCCCC3)cc2)N2CCN=C2S1	x	9	x	x	x	x
O=C(Nc1ccc(O)cc1)c1ccc(C(=O)c2ccccc2)o1	-3.2*	3	0.8	0.13	8	0.9
CCN(CC)C(=O)Oc1ccc2c(=O)c(-c3ccc(OC)cc3)c(C)oc2c1	0.38	3	1.4	3.2*	0	0.9
COC(=O)c1ccc2c(=O)n(CCCCCC(=O)N3CCN(c4ccccc4)CC3)c(=O)[nH]c2c1	-0.69	-2	0.9	-8.3*!	2	0.9
O=C(Nc1nc2ccccc2[nH]1)C1CCCO1 (stereo not drawn)	-0.014	5	2.5*	-0.98	2	0.9
CN(c1ccc(C(=O)N2CCN(Cc3ccc4c(c3)OCO4)CC2)cc1)S(=O)(=O)c1ccccc1	x	x	1.9	3.5*	1	x
CCn1c2ccccc2c2nnc(SCN3C(=O)c4ccccc4C3=O)nc21	9.5*	1	x	x	6	0.8
CN(C)CCCN(C(=O)c1cccs1)c1nc(-c2ccccc2)cs1	-4.8*	4	1.6	1.4	2	0.9
C/C(=N\NC(=O)c1cc(C(C)(C)C)[nH]n1)c1cccc([N+](=O)[O-])c1	x	-5	x	x	x	x
CN(C)c1nc(SCc2ccccc2Cl)nc2c1CCCC2	x	x	1	0.69	x	x
O=C(CSc1nc2ccccc2o1)c1ccc(-c2ccccc2)cc1	x	-12	x	x	x	x
CCCc1cc(=O)[nH]c(-n2[nH]c3c(c2=O)CCCC3)n1	x	x	2.3*	x	x	x
O=C(CSc1nnc(CCc2nc3ccccc3[nH]2)n1-c1ccccc1)NCc1ccccc1	x	x	x	0.36	4	x
N#CC1=C(N)Oc2n[nH]c(-c3ccccc3)c2C1c1ccncc1 (stereo not drawn)	0.39	5	1.6	-0.27	8	0.8
CC1CCc2c(sc3ncnc(NCCN4CCOCC4)c23)C1 (stereo not drawn)	x	8	x	-0.22	x	0.9
COc1ccc(N2CCN(C(=O)COc3ccccc3)CC2)cc1	0.43	6	1.1	1.9*	11	1
COc1cccc(-c2cc(C(=O)Nc3cnn(Cc4ccc(F)cc4)c3)no2)c1	-3*	2	0.8	-1.7	-2	0.8
COc1ccc(CCNC(=O)c2cc(-c3ccc(C)cc3O)n[nH]2)cc1OC	x	x	2*	0.86	5	x
SMILES	D1 allo mod	HePTP inh	PLAP act	hDAT+cocaine	Calb biofilm kill	TNAP act mid DEA
Cc1ccc(-c2nc(-c3cccnc3)no2)cc1	-4.9*	-2	1	-0.018	-3	0.9
COc1cc(/C=N/Nc2nc(N3CCOCC3)nc(N3CCOCC3)n2)cc(Cl)c1O	x	8	x	x	x	x
CCOc1cc(/C=C2\C(=O)NC(=S)N(c3cccc(Br)c3)C2=O)ccc1O	x	12	x	x	x	x
CCN(CC)S(=O)(=O)c1ccc(N=Nc2c(C)[nH]n(C(N)=S)c2=O)cc1	x	x	x	-3*	9	x
CCNc1cc2oc(=O)c(CN3CCOCC3)c(C)c2cc1C	1.4	9	2*	0.0097	0	1.1
CC(C)(C)NCC(O)COC1CCC(C(C)(C)C)CC1 (stereo not drawn)	x	-5	x	x	x	x
CC(C)C(=O)Nc1ccc(-c2nc3ncccc3o2)cc1	x	-12	x	x	x	x
COCC(C)Nc1ncnc2c1cnn2-c1ccc(Cl)cc1 (stereo not drawn)	x	2	x	2.7*	1	1
CCOC(=O)c1c(NC(=O)c2ccc(C(=O)c3ccccc3)cc2)sc2c1CCC2	x	6	x	x	x	x
Cc1cccc(/C=N/N2CCN(Cc3ccccc3Cl)CC2)c1	x	1	x	x	x	x

Assay outcomes: PubChem, several laboratories
